An excerpt weighted towards active compounds, which were near 19% of everything screened.
TDP1 cell CPT – DT40-hTDP1 cell growth loss with CPT; chicken DT40 Tdp1-/-;hTDP1 cells + 20 nM CPT, ATP luminescence, 48 h; Potency, µM (titrated, usually from 46.2 µM), for inactives: at the highest dose activity change, negative = growth inhibition, hits mostly inhibitors; 12% of 420,000 active; AID 686979; note: nearly all actives have a fitted effect of over 55% in size
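Chicken DT40 Tdp1-/- cells stably complemented with human TDP1 were seeded at 400 cells/well in medium containing 20 nM camptothecin, exposed to pin-transferred compounds, and grown at 37 °C for at least 48 hr. Viability was read as ATP luminescence.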
HT1080 IDH1KD tx – toxicity to HT-1080 IDH1 knockdown cells (counter line). AID 686971. Potency, µM (titrated, usually from 46.1 µM), for the others: at the top dose activity, negative = toxicity, most hits filed as cytotoxic. 2% of 360,000 active. HT-1080 IDH1 knockdown viability, ATP luminescence, 48 h;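 note: 0% = DMSO wells and -100% = cell-free medium wells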
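Knockdown cells (IDH1KD HT-1080) received compounds 2 h after plating at 750 cells/well and were kept 48 h at 37 °C in 5% FBS RPMI. A CellTiter-Glo luminescence read gave % activity for curve fitting.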
KB-V1 MDR tox – kills drug-selected multidrug resistant KB-V1 cells; KB-V1 MDR cells viability, CellTiter-Glo, 72 h; Potency, µM (titrated, usually from 46.1 µM), hits mostly cytotoxic; AID 1347076; 3.4% of 400,000 active; note: nearly all actives have a fitted effect of over 60% in size
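Readout: CellTiter-Glo luminescence, 10 min after addition. Cells: KB-V1 MDR subline, 72 h at 37 degrees C with compound. Analysis: corrected, normalized data fitted to concentration-effect curves.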
KB-3-1 tox – KB-3-1 parental cell cytotoxicity; KB-3-1 viability, CellTiter-Glo ATP luminescence, 72 h; Potency, µM (titrated, usually from 46.1 µM), usual class: cytotoxic; 1.4% of 400,000 active; AID 1347075; note: nearly all actives have a fitted effect of over 60% in size
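Cytotoxicity in the drug-sensitive parental line KB-3-1 was scored as loss of CellTiter-Glo luminescence following 72 h incubation with compound. Values come from curve fitting of normalized concentration-response data.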
HT1080-NT tox – kills 2HG-producing HT-1080-NT fibrosarcoma cells; Potency, µM (titrated, usually from 46.1 µM), inactives show at the top dose activity, negative = less viability, usual class: cytotoxic; 1.6% of 360,000 active; HT-1080-NT fibrosarcoma viability, CellTiter-Glo ATP luminescence, 48 h;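 note: NT is the 2HG producing partner of a matched IDH1 knockdown line; 0% = DMSO-treated cells and -100% = media-only wells without cells; nearly all actives have a fitted effect of over 55% in size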
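Fibrosarcoma NT cells, 750 per well in 5% FBS RPMI, were exposed to compound for 48 hours. Viability: CellTiter-Glo luminescence.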
TDP1 cell noCPT – qHTS for Inhibitors of human tyrosyl-DNA phosphodiesterase 1 (TDP1): qHTS in cells in absence of CPT. DT40 Tdp1-/- hTDP1 cells, no CPT, ATP luminescence, 48 h. Potency, µM (series often up to 46.2 µM), for the others: top-dose activity change, negative = growth inhibition, actives largely listed as inhibitors. 15% of 420,000 active. AID 686978, 2013; note: nearly all actives have a fitted effect of over 55% in size
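Growth of hTDP1-complemented DT40 Tdp1-knockout cells is measured by ATP luminescence after at least 48 hr compound exposure at 37 °C, with DMSO substituting for the 20 nM CPT used in the parallel screen.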
* marks the source's active call; other numbers are inactive results; i = inactive; u = inconclusive; x = not tested or not shown; [ ] = another dose, or the depositor's remark. Calls come from the whole dose curve; as a rule, active = well fitted curve in the direction sought with a large enough effect; inconclusive = small, poorly fitted or top-dose-only effect, or another doubt; inactive = no such curve, though single readings can be large; an effect the other way counts as inactive or inconclusive. Unless noted, % is set by controls: 0 for no effect and ±100 for the full control effect; potency is the fitted concentration of half-maximal effect.

SMILES | TDP1 cell CPT | HT1080 IDH1KD tx | KB-V1 MDR tox | KB-3-1 tox | HT1080-NT tox | TDP1 cell noCPT
O=C(CN1C(=O)C2(SCC(=O)N2c2ccccc2)c2ccccc21)NCCc1ccccc1 (stereo not given) | x | x | u | i | x | x
COc1ccc(/C=C(\C#N)C(=O)NC(C)c2ccccc2)cc1O (stereo not given) | -25% | u | i | i | -30% | u
CC(C)[C@H](NS(=O)(=O)c1ccccc1)C(=O)OCC(=O)NC(=O)NC1CCCCC1 | u | 0% | u | i | -17% | u
CC1=C(C(=O)OC2CCCCC2)C(c2cccnc2)n2nnnc2N1 (stereo not given) | 8.2µM* | -8% | i | i | -3% | 12µM*
CCOC(=O)c1ccc(NC(=O)CSc2nc3c(c(=O)n2-c2ccccc2OC)SCC3)cc1 | u | 7% | i | i | 8% | 12µM*
Cc1cc(NC(=O)Nc2ccc(C)c(C)c2)no1 | 23µM* | -4% | i | i | 29µM* | -102%
Oc1ccc(Br)cc1-c1cc(-c2ccc(Cl)cc2)n[nH]1 | 21µM* | 23µM* | 10µM* | 18µM* | 23µM* | u
COCCNc1nc(NCc2ccccc2OC)c2sccc2n1 | 23µM* | u | u | i | u | 16µM*
O=C(OCC(=O)N(CCc1ccccc1)Cc1ccccc1)c1ccccc1O | 18µM* | -9% | i | i | -2% | u
C[C@@H]1CCCCO[C@H](CN(C)C(=O)Nc2ccc3c(c2)OCO3)[C@@H](C)CN([C@H](C)CO)C(=O)c2cc(NS(=O)(=O)c3ccc(F)cc3)ccc2O1 | u | -3% | i | u | -12% | 21µM*
COc1ccc(-n2ncc3c(NCCCOC(C)C)ncnc32)cc1 | u | x | i | i | x | u
O=S(=O)(c1ccc(F)c2ccccc12)N1CCCCC1 | -27% | -4% | i | u | -7% | -18%
COC(=O)c1ccc(NC(=O)N2CCc3c([nH]c4ccccc34)C2c2ccc(C)cc2)cc1 (stereo not given) | u | x | x | x | x | 5.8µM*
O=C1NC(=O)/C(=C/c2ccccc2Oc2ccc(Cl)cc2)S1 | -9% | -20% | i | i | -1% | -29%
O=C(NCCc1ccccc1F)c1cc(COc2ccc(F)cc2F)on1 | -23% | 10% | i | i | 23% | -24%
CCn1cc(/C=N\NC(=O)c2cc(-c3ccccc3OC)nc3ccccc23)c(C)n1 | u | 5% | i | u | 7% | 16µM*
CCCC(=O)Nc1nc2c(s1)CC(C(C)(C)C)CC2 (stereo not given) | 18µM* | x | i | i | x | 21µM*
Cc1ccc(NC(=O)C(NC2CCCc3ccccc32)c2ccccc2)c([N+](=O)[O-])c1 (stereo not given) | u | -21% | u | i | -4% | 23µM*
O=C(NCCc1ccc(Cl)cc1)c1c2c(nc3ccccc13)C(=O)N(C1CCCCC1)C2 | 15µM* | x | i | i | x | 15µM*
O=[N+]([O-])c1ccccc1/C=C/C=N/n1c(-c2ccccc2F)n[nH]c1=S | 16% | 11% | i | i | 9% | -17%
CCC(Cc1ccccc1)NS(=O)(=O)c1c(C)nc2scc(C)n2c1=O (stereo not given) | -17% | 9% | i | i | 0% | -6%
Cc1ncc(S(=O)(=O)c2ccccc2)c(-c2ccccc2Cl)n1 | -1% | -9% | i | i | -8% | 6%
Cn1nc(-c2ccccc2F)c2cc(C(=O)NCc3cccc(Cl)c3)sc21 | 15µM* | x | i | i | x | u
CC1(C)CC(=O)c2cnc(N3CCc4ccccc4C3)nc2C1 | u | -8% | i | i | 9% | u
CC(C)C(=O)Nc1nc2c(ncn2C2CC(O)C(CO)O2)c(=O)[nH]1 (stereo not given) | -28% | 0% | i | i | 18% | u
SMILES | TDP1 cell CPT | HT1080 IDH1KD tx | KB-V1 MDR tox | KB-3-1 tox | HT1080-NT tox | TDP1 cell noCPT
Cc1ccc2c(c1)N(CC(=O)N1CCCc3ccccc31)C(=O)CO2 | -5% | -5% | 12µM* | i | -8% | -26%
COC(=O)[C@@]1(Sc2ccc(C)cc2)CC(=O)N(c2ccc(Cl)cc2)[C@@H]1c1ccccc1 | u | 9% | u | i | 16% | 21µM*
CCN(CC(=O)Nc1c(F)cccc1F)C(=O)CCN1C(=O)C2CCCCC2C1=O (stereo not given) | 2% | 6% | i | i | 15% | -13%
CCSc1nc2c(c(=O)[nH]c(=O)n2C)n1CC(O)COc1ccc(Cl)cc1 (stereo not given) | u | x | i | i | x | 9.2µM*
Cc1cccc(NC(=O)C(CCC(N)=O)NC(=O)OCc2ccccc2)c1 (stereo not given) | 12% | 7% | i | i | -1% | -2%
CCOc1ccc(C(=O)Nc2ccccc2N2CCOCC2)cc1 | -27% | 8% | i | i | 4% | u
CC(C)CCOc1ccc(Oc2nc(N(C)C)nc(N(C)C)n2)nn1 | 18µM* | x | x | x | x | u
COc1cc2c(Cc3c4c5c(cc(OC)c(OC)c5c5c(OC)c(OC)ccc35)CCN4C)c3c4c(cc(OC)c(OC)c4c2cc1OC)CCN3C | -12% | x | x | x | x | -21%
O=C(CSc1nc2ccccc2c(=O)n1-c1ccc(F)c(Cl)c1)Nc1cccc(S(=O)(=O)N2CCOCC2)c1 | 16µM* | -2% | i | i | -1% | u
COc1cc(C2C(Oc3ccccc3C)C(=O)N2Cc2ccc(F)cc2)cc(OC)c1OC (stereo not given) | 1% | 4% | i | i | -3% | u
COc1ccccc1OCCNC(=O)c1cccc(S(=O)(=O)N2CCN(Cc3ccccc3)CC2)c1 | 18µM* | -12% | i | i | -12% | u
C/C(=N\NC(=O)c1ccc(O)cc1)c1ccc(N2CCOCC2)cc1 | 1% | -11% | i | i | 1% | -1%
Cc1nc2cc(NC(=O)[C@@H]3C[C@@H](Sc4ccccn4)CN3Cc3cccc(F)c3)ccc2s1 | 15%[9.04 µM] | x | x | x | x | -19%
Cc1ccc(NCc2cccn2-c2nnc(N3CCCCCC3)s2)cc1 | u | x | i | i | x | 16µM*
